Our source for the PBM binding z-score values is the supplement of paper PMC6555819.

The test system of this assay is RARb:RXRa (NR concentration 270 nM, RXRa partner concentration 90 nM). The assay can be described thus: PBM binding z-score (relative to random genomic background probes); higher = stronger binding; sequences stand for … in GC…GCGATTGACAGCGTAGAATGAAGG
In outline:
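Binding z-scores take random background probes as their reference. They come from custom Agilent 4×180K protein-binding microarrays incubated 1 h with ligand-free nuclear receptor dimers, with antibodies against each partner (one per run) detecting binding. Scanned fluorescence was regression-normalized.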
Take CCGACTGGGGAAAAGGTTACCATACTCAGTACGA: the PBM binding z-score amounted to 1.59.
As for CAAACGAGGGCATGAGTTGATAGCAAATGCCGAT, the PBM binding z-score is 2.24.
The figure for TTACCAAAGTGAGCTGAGGTCGTTGATCCAACTC is 0.34.
Consider TCGAGTAGGTTAGTGGCATTCAGAATGGCGTCGA, for which the PBM binding z-score came to 0.0922.
Sequence CCAGACAGGTGAGAAGGTAATTCAGCCTCGATTA came in with a PBM binding z-score of 0.555.
In turn, CGTCCAAGGTCAGCAGGTCAGTGTAAGCGACGTG yielded a PBM binding z-score of 5.35.
For GCAGACAGGTGAAACGAAGGTAACTCAGGGTGGC, the PBM binding z-score was determined as 0.818.
In turn, GCGATTGGGGCATCAGCAGGTTACCATAACTTAA returned a PBM binding z-score of 0.823.
The value for CCTTACGGGTCACTCCGGGTTATAGCATCGGAGT was 3.37.
CCTAGCAGGCCTATCTGGGTCACTCAAGGCTTGA displayed a PBM binding z-score of 0.909.
Take ACTCGGAGCACAAAGGTCAGAGCTACGCCAGTGA: the PBM binding z-score was 4.29.
The value for AGAGTGAGGTTAAGATCAGGGAAACAGAATACAT was 2.38; that for CAAACTAGGTCGCGAAAGGTCAAAGTCGAATGAC was 5.01; that for CAAACTAGGTCTAAGGTCAAAGTCGAGCCAACCA was 4.14.
For GATACAGGGTCAAGGCCAGAGTTCGCGTATTGAT, the PBM binding z-score is 4.49.
The value for CCTACTAGGCCACGAAAGGTCATTGATTCAGTGA was 4.06; that for AGAATGAGGTTAAGATCAGGGACACAGAATACAT was 2.23; that for TCTTGTAGATCTAGCAGGTTAAGAAAGCCTGAGT was 0.0972.
CCGAGTAGGTTATAGGGCATTCAGGCAACGGTGA returned a PBM binding z-score of 1.24.
The value for TAGCCTAGGTCTTTCAGGGGCCAGTATAGAAAGC was 0.577; that for CCTGGTAGGTCAATGGTCAGCTAAAGCAGCTCGC was 3.63.
The value for CCTACTGTGCCAAGGTCATTGATCAGTCAAAGCA was 3.28; that for TCTCGTTGGTCAAAGGTCACACACTCGAAATGCG was 5.27; that for TAGCCTAGGTCATTGGGCCACTATAGTACGCATC was 3.49.
The value for TAGCCTAGGTCATTCAGTGGCCAGTATAGAAAGC was 3.65; that for TGAATGAGGTTATAAGATGAGGGAACGTTGCAAA was 1.19.
Sequence CAAACTAGGCCAAAGGTCAAAGTCGAGCCAACCA came in with a PBM binding z-score of 5.26.
The figure for GCAGGCAGGTGAAACGCAGGTAACTCAGGGTGGC is 0.562; for CTCGAAAGGTCGGTTGAGGTTAGTATACGGATAA it is 3.06; for CCAACTAGGTCAAGGACAGTGAATCTCCGCACGC it is 3.98.
The figure for CCGACTGGGGCATAAAGGTTACCATACCATCCGG is 1.89.
The value for ACTAGTTGGTCAGCTGAGGTCAGACACAATTCGG was 2.86.
The sequence AGTCAAAGTTCATCTAGGTACCGTAAGATATGCT showed a PBM binding z-score of 4.81.
The figure for CCGACAGGGGCAAAGGTTACCATACTCAGTACGA is 2.89.
The value for CCTATTGGGCCATTCAGAGGTCATTGATCATATG was 3.28; that for CCTATTAGTTGACCCTAAGGGCAACCGAAGCTCG was 2.93; that for AGTCAAAGTTCCCTAGGTAACGTAAGATTCAGCT was 0.687.
The value for TGTAGCAGGCCAGAGGGTCACTCAAGAGGTACGG was 2.35; that for TAGCCTTGGTCAGATCGGGCCAGTATACGCTATA was 0.307; that for ATCCCTAGGTAAAGTTCAGTGAAAGATCGATAGA was 2.39.
